G9a block: inhibitors of human histone lysine methyltransferase G9a; G9a H3K9 monomethylation, AlphaScreen, 2 h; Potency, µM (titrated, usually from 102 µM), actives largely listed as inhibitors; actives 8.8% (n = 350,000); note: nearly all actives have a fitted effect of over 75% in size
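G9a (20 nM) preincubated 15 min RT with compounds, then 500 nM biotinylated H3K9 peptide and 20 uM SAM added; 2 h RT reaction. Monomethyl-H3K9 product detected by AlphaScreen with anti-H3K9me1 antibody, streptavidin donor and anti-rabbit IgG acceptor beads.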
JMJD2A Tudor inh: blocks the human JMJD2A Tudor domain; O75164; AlphaScreen JMJD2A-Tudor / H3K4me3 peptide binding; Potency, µM (doses to about 114 µM), hits mostly inhibitors; actives 4.4% (n = 390,000); AID 504339; note: nearly all actives have a fitted effect of over 50% in size
Target sequence (O75164 whole entry, looked up, the tested form may be a part): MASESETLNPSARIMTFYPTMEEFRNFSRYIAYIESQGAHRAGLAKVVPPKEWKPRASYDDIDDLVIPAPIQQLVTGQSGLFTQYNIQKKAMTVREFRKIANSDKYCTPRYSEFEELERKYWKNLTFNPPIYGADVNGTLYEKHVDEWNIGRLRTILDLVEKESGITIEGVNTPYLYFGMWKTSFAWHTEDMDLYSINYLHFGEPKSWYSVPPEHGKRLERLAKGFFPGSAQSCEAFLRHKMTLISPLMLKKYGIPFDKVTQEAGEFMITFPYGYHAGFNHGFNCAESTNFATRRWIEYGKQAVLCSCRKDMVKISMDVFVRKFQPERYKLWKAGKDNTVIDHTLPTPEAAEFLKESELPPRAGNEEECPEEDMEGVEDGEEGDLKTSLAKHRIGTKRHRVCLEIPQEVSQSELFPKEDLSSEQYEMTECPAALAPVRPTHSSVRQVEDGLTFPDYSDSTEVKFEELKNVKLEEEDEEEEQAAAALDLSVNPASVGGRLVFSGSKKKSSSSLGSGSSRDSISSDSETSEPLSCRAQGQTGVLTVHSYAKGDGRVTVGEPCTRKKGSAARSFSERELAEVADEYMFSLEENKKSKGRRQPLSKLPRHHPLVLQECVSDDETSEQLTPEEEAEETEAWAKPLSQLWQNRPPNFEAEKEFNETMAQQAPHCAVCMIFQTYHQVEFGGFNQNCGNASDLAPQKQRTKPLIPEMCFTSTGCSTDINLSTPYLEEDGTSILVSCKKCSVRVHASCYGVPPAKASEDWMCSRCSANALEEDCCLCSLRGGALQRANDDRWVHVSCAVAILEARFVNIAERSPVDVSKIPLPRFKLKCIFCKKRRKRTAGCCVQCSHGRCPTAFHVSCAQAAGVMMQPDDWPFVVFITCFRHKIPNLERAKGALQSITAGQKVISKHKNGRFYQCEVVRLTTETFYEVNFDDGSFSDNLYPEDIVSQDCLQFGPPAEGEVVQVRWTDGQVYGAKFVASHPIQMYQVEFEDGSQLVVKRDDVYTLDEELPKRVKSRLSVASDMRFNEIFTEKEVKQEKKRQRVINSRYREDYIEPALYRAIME
Sfp inh: Sfp phosphopantetheinyl transferase inhibition; Q9F4F7; Biochemical Sfp PPTase activity, qHTS; Potency, µM, actives largely listed as inhibitors; actives 3.5% (n = 310,000);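 note: the enzyme is Sfp with the accession as filed and its product quenches rhodamine fluorescence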
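Compounds were incubated with enzyme (final 15 nM) for 15 min at room temperature before substrate addition started the reaction. Fluorescence at 525 nm excitation, 598 nm emission was recorded immediately and after 30 minutes.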
PLK1 PBD block: PLK1 (human) polo-box domain binding inhibition; Plk1 PBD binding of FITC phosphopeptide, fluorescence polarization; Potency, µM, most hits filed as inhibitors; AID 720504; P53350; actives 2.8% (n = 360,000); note: series mostly up to about 57 µM; nearly all actives have a fitted effect of over 65% in size
BAZ2B block: inhibitors of human BAZ2B bromodomain. Potency, µM (highest dose often 114 µM), most hits filed as inhibitors. AlphaScreen BAZ2B-H3K14Ac peptide displacement. AID 504333. actives 4.4% (n = 360,000); note: nearly all actives have a fitted effect of over 60% in size
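In this displacement format the biotinylated H3(5-23) peptide acetylated at Lys14 serves as ligand at 50 nM, with BAZ2B at 50 nM in PBS pH 7.4 containing 0.01% Tween-20. Donor and acceptor beads are 10 ug/mL final.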
HP1b chromo inh: inhibitors of HP1-beta chromodomain binding to methylated histone tails; AlphaScreen HP1-beta / biotin-H3K9me3 peptide binding; Potency, µM (highest dose often 114 µM), usual class: inhibitors; actives 0.56% (n = 390,000); AID 540317; note: nearly all actives have a fitted effect of over 70% in size
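HP1-beta protein (50 nM final) preincubated 30 min at room temperature with biotinylated H3(1-18)K9me3 peptide (50 nM) in PBS pH 7.4, 0.01% Tween-20, then compound added for 30 min. AlphaScreen streptavidin donor/nickel chelate acceptor beads (10 ug/mL final), 30 min dark, luminescence read.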
A number is an active result; [ ] = another dose, or the depositor's remark. Sampled rows, rich in hits. Any-hit rate of the full collection: about 12%. Calls come from the whole dose curve; as a rule, active = well fitted curve in the direction sought with a large enough effect; inconclusive = small, poorly fitted or top-dose-only effect, or another doubt; inactive = no such curve, though single readings can be large; an effect the other way counts as inactive or inconclusive.

`COc1cc(/C=N/N=C(N)N)ccc1OCc1ccc(Cl)cc1` gave G9a block inconclusive, JMJD2A Tudor inh inconclusive, Sfp inh 16µM, PLK1 PBD block inactive, BAZ2B block inactive and HP1b chromo inh inactive.
`Cc1ccc(S(=O)(=O)N2CCc3c2cc([N+](=O)[O-])cc3[N+](=O)[O-])cc1` gave G9a block inactive[2.33 µM], JMJD2A Tudor inh 31.6µM, Sfp inh inactive, PLK1 PBD block inactive, BAZ2B block inconclusive and HP1b chromo inh inconclusive.
CN(C(=O)c1cc(Cl)c2c(c1)OCCO2)c1c(N)n(Cc2ccccc2)c(=O)[nH]c1=O was read as G9a block inactive, JMJD2A Tudor inh inactive, PLK1 PBD block inactive, BAZ2B block inactive and HP1b chromo inh inactive.
Screening CCn1c(/C=C\c2ccccc2C)nc2ccccc2c1=O returned G9a block inactive, JMJD2A Tudor inh inactive, Sfp inh inactive, PLK1 PBD block inactive, BAZ2B block inactive and HP1b chromo inh inactive.
Screening CCCCN1C(=O)/C(=C2\SC(N3CCOCC3)=NC2=O)c2ccccc21 returned G9a block inactive, JMJD2A Tudor inh inactive, Sfp inh inactive, PLK1 PBD block inactive, BAZ2B block inactive and HP1b chromo inh inactive.
For COC1Cc2ccccc2N(C(N)=O)c2ccccc21 (stereo not given) the results were JMJD2A Tudor inh inactive, PLK1 PBD block inactive and HP1b chromo inh inactive.
Screening COC(=O)c1c(-c2cccs2)csc1NC(=O)c1cccnc1 returned G9a block inactive, JMJD2A Tudor inh inactive, Sfp inh inconclusive, PLK1 PBD block inactive, BAZ2B block inactive and HP1b chromo inh inactive.
CCCCCCCCCCCCC/C=C/C(O)C(COP(=O)(O)OCCN)NC(=O)CCCCCCCCCCCCCCCCC (stereo not given) was read as Sfp inh inactive.
For Cc1ccc(C)c(-n2c(SCC(N)=O)nnc2-c2ccccn2)c1 the results were G9a block inconclusive, JMJD2A Tudor inh 79µM, Sfp inh inactive, PLK1 PBD block inactive, BAZ2B block 18µM and HP1b chromo inh inactive.
Screening CC[C@@]1([C@@H]2O[C@@H]([C@H]3O[C@@](O)(CO)[C@H](C)C[C@@H]3C)C[C@@H]2C)CC[C@@H]([C@]2(C)CCC3(C[C@H](O)[C@@H](C)[C@@H]([C@@H](C)[C@@H](OC)[C@H](C)C(=O)O)O3)O2)O1 (stereo not given in full) returned Sfp inh inactive.
CC(C)CCCC(C)C1CCC2C3CC[C@H]4CC(=O)CC[C@@]4(C)C3CC[C@@]12C (stereo not given in full) was read as Sfp inh inactive.
For Cc1cc(C)c(NC(=O)CSc2nnc(-c3ccncc3)n2Cc2ccco2)c(Cl)c1 the results were G9a block 50µM, JMJD2A Tudor inh inactive, Sfp inh 20µM, PLK1 PBD block inactive, BAZ2B block inactive and HP1b chromo inh inactive.
Screening Cc1cccc(-n2c(-c3ccco3)n[nH]c2=S)c1 returned G9a block 2µM, JMJD2A Tudor inh 5.62µM, Sfp inh inactive, PLK1 PBD block inactive, BAZ2B block inactive and HP1b chromo inh inactive.
For C#CCCOC(=O)N1C2=NC(C(=O)OC)=C(C(=O)OC)[C@@H]3N(CC#CC)c4ccccc4[C@]23C[C@H]1C(=O)OC the results were Sfp inh inactive.
`CC(=O)OC1OCCOC1NC(=S)Nc1cccc(C(F)(F)F)c1` (stereo not given) gave G9a block inactive, JMJD2A Tudor inh inactive, Sfp inh inactive, PLK1 PBD block inactive, BAZ2B block inactive and HP1b chromo inh inactive.
CCOC(=O)c1c(NC(=S)Nc2ccc(Cl)cc2)sc(C)c1C was read as G9a block inconclusive, JMJD2A Tudor inh inactive, Sfp inh inactive, PLK1 PBD block inactive, BAZ2B block inactive and HP1b chromo inh inactive.
For COC(=O)c1c(NC(=O)CSc2ncn[nH]2)sc(C)c1C the results were G9a block 3.98µM, JMJD2A Tudor inh inactive, PLK1 PBD block inactive, BAZ2B block inactive and HP1b chromo inh inactive.
For O=C(NC1CCCC1)C1CCN(c2nccs2)CC1 the results were G9a block inactive, JMJD2A Tudor inh inactive, Sfp inh inactive, PLK1 PBD block inactive, BAZ2B block inactive and HP1b chromo inh inactive.
Screening Cc1nc(-c2ccccc2)sc1-c1n[nH]c(=S)n1C returned G9a block 3.5µM, JMJD2A Tudor inh 10µM, Sfp inh inactive, PLK1 PBD block inactive, BAZ2B block 79µM and HP1b chromo inh inactive.
Screening O=C(O)c1cc(-c2ccco2)[nH]n1 returned G9a block inconclusive, JMJD2A Tudor inh 79.4µM, Sfp inh 22.4µM, PLK1 PBD block inactive, BAZ2B block inactive and HP1b chromo inh inactive.
CCOc1ccc(S(=O)(=O)Nc2nc3ccc(OC)cc3s2)cc1 was read as G9a block inconclusive, JMJD2A Tudor inh inactive, Sfp inh inactive, PLK1 PBD block inactive, BAZ2B block inactive and HP1b chromo inh inactive.
Cc1cccc(C(=O)Nc2ccccc2C(=O)OCc2cc(=O)n3nc(C4CC4)sc3n2)c1 was read as G9a block inactive, JMJD2A Tudor inh inactive, BAZ2B block inactive and HP1b chromo inh inactive.
`COc1ccccc1CNc1ccc2c(c1)CCC2` gave G9a block inactive[0.501 µM], JMJD2A Tudor inh inconclusive, Sfp inh inactive, PLK1 PBD block inactive, BAZ2B block inactive and HP1b chromo inh inactive.
For C=CCc1ccc(OCCCCCN2CCOCC2)c(OC)c1 the results were G9a block 13µM, JMJD2A Tudor inh 3.5µM, Sfp inh inactive, PLK1 PBD block inactive, BAZ2B block 50µM and HP1b chromo inh inconclusive.
COc1cccc(NC(=O)CSc2nc(-c3ccccc3Cl)nc3c2Cc2c(CO)cnc(C)c2O3)c1 was read as G9a block inactive, JMJD2A Tudor inh inactive, BAZ2B block inactive and HP1b chromo inh inactive.
`Cc1cccc2c(N=Nc3ccccc3)c(O)[nH]c12` gave G9a block 40µM, JMJD2A Tudor inh inactive, Sfp inh inactive, PLK1 PBD block inactive, BAZ2B block inactive and HP1b chromo inh inactive.
`Cc1ccc(C)c(N2CCN(c3ncnc4c3cnn4-c3ccccc3)CC2)c1` gave G9a block inconclusive, JMJD2A Tudor inh inconclusive, Sfp inh inactive, PLK1 PBD block 27µM, BAZ2B block inactive and HP1b chromo inh inactive.
`CCOc1ccc(NC(=O)CCCc2nc(-c3cccc(OC)c3)no2)cc1` gave G9a block inactive, JMJD2A Tudor inh inactive, BAZ2B block inactive and HP1b chromo inh inactive.
O=C1C2C3C=CC(C3)C2C(=O)N1c1cccc2ccccc12 (stereo not given) was read as G9a block inactive, JMJD2A Tudor inh inactive, Sfp inh inactive, PLK1 PBD block inactive, BAZ2B block inactive and HP1b chromo inh inactive.
For Cc1cc2nc(-c3ccc(Cl)cc3)c(CC(C)(C)C)n2c(C)c1Br the results were PLK1 PBD block inactive.
For O=C(N/N=C/c1ccc(-c2cccc([N+](=O)[O-])c2)o1)c1cccs1 the results were G9a block inactive, JMJD2A Tudor inh inactive[11.4 µM], Sfp inh inactive, PLK1 PBD block inactive, BAZ2B block inactive and HP1b chromo inh inactive.
For O=C(/C=C/c1ccc(Cl)cc1)NC(=S)NN1CCCCC1c1cccnc1 (stereo not given) the results were G9a block 22.4µM, Sfp inh inactive and BAZ2B block inconclusive.
Screening COCCN1C(=O)N[C@@H](c2cccc(C(F)(F)F)c2)C(C(=O)OC)=C1C returned JMJD2A Tudor inh inconclusive, Sfp inh inactive, PLK1 PBD block 30µM and HP1b chromo inh inactive.
